Rab9 promoter act = Rab9 promoter activation; hit rate 2.8% among 320,000; Huh7 Rab9 promoter-luciferase reporter, luminescence, 24 h; Potency, µM (doses to about 9.22 µM), inactives show at the highest dose activation, negative = inhibition, hits mostly activators; also: % of control where 0% means no effect; nearly all actives have a fitted effect of over 60% in size
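Huh7 reporter line, Rab9 promoter upstream of luciferase. Compound exposure 24 h at 37 °C in reduced-serum medium with 10% FBS. Read-out: luminescence.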
SMN2 splice up = SMN2 splice variant enhancement; hit rate 2.8% among 210,000; Potency, µM (top dose mostly 46.1 µM), inactives show top-dose activity change, positive = activation, most hits filed as activators; HEK293 SMN2-luciferase splicing reporter, luminescence, 30-36 h; AID 1458; also: % of control where 0% means no effect; nearly all actives have a fitted effect of over 55% in size
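HEK293 cells carry an SMN2 […]–luciferase reporter in which exon 7 inclusion puts luciferase in frame. Cells were plated 10-12 h before compound addition, then incubated 30-36 h at 37C. ONE-Glo luminescence was read; sodium butyrate at 4.5 mM final served as control.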
NPC1 prom act = NPC1 promoter activation; Huh7 NPC1 promoter luciferase reporter, 24 h; Potency, µM (highest dose often 9.22 µM), for inactives: at the highest dose activation, usual class: activators; hit rate 2.4% among 320,000; AID 485313; also: % of control where 0% means no effect; nearly all actives have a fitted effect of over 60% in size
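Quantitative HTS used a cell-based reporter: Huh7 cells stably bearing the NPC1 promoter upstream of luciferase were treated with compounds for 24 h, and promoter activation was read as luminescence.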
ELG1 genotox = genotoxicity induction in ELG1-luciferase HEK293T cells | Potency, µM (titrated, usually from 46 µM), inactives show top-dose activity change, positive = activation, hits mostly activators | hit rate 1.3% among 330,000 | HEK293T ELG1-luciferase reporter, luminescence, 16 h; also: % of control where 0% means no effect; nearly all actives have a fitted effect of over 60% in size
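HEK293T cells expressing luciferase-tagged ELG1 were treated with compound or DMSO for 16 hr at 37°C. Luciferase activity was then read after 30 min with ONE-Glo at room temperature; rising signal flags genetic stress.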
FLuc counter = counter-screen for miR-21 project: firefly luciferase inhibitors or activators | P08659 | purified FLuc, Km substrates, luminescence inhibition | Potency, µM (series often up to 57.5 µM), inactives show at the top dose activity change, negative = inhibition, most hits filed as inhibitors | hit rate 6.9% among 360,000 | AID 588342;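 also: plate controls were vehicle for no effect and reference inhibitor for full effect; nearly all actives have a fitted effect of over 55% in size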
Target sequence (P08659 whole entry, looked up): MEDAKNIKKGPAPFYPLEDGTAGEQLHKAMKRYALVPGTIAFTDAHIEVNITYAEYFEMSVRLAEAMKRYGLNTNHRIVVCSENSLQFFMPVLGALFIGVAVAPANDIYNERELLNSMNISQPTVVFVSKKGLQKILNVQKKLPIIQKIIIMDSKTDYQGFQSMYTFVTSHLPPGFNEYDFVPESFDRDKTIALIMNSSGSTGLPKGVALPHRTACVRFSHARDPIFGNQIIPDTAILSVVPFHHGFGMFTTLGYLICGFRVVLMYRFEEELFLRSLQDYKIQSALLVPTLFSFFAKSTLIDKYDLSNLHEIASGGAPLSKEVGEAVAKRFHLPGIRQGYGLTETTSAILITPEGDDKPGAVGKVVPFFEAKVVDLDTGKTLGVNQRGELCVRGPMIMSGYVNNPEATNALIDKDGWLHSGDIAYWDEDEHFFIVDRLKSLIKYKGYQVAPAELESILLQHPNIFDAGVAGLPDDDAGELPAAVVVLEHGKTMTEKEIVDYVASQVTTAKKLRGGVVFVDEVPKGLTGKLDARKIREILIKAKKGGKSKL
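Biochemical qHTS of compounds, final roughly 60 µM downward over six points, against 10 nM purified firefly luciferase using Km concentrations of substrates (10 uM D-luciferin, 10 uM ATP) in Tris acetate pH 7.5 buffer; luminescence output.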
* hit, by the source's call; ? = inconclusive; nt = not tested or not shown; [ ] = another dose, or the depositor's remark. In the library only some 7.5% were active in any assay of this set; here they are far more common. Calls follow the shape of the dose curve; as a rule, active = well fitted curve in the direction sought with a large enough effect; inconclusive = small, poorly fitted or top-dose-only effect, or another doubt; inactive = no such curve, though single readings can be large; an effect the other way counts as inactive or inconclusive. Potency is read from the fitted curve at half-maximal effect.

SMILES	Rab9 promoter act	SMN2 splice up	NPC1 prom act	ELG1 genotox	FLuc counter
COc1ccccc1NC(=O)c1cc2c(CO)cnc(C)c2oc1=Nc1ccc(OC)c(OC)c1	-10%	nt	-8%	-11%	1%
O=C(COc1ccc2ccccc2c1Br)N1CCCC1	?	nt	19%	?	?
COc1ccc(S(=O)(=O)CC(=O)Nc2nnc(C(F)(F)F)s2)cc1	7%	nt	-3%	-2%	6%
NS(=O)(=O)c1cc([C@@]2(O)NC(=O)c3ccccc32)ccc1Cl	nt	-3%[20.6 µM]	nt	nt	nt
O=c1c2ccccc2sn1-c1ccccc1	25%	6%	10%	17%	7.6µM*
CC(C)c1nnc(NC(=O)c2cc3ccccc3o2)s1	2µM*	nt	?	?	6.7µM*
CC(C)c1cc(C(=O)NCCc2ccccc2)no1	2.2µM*	nt	3.2µM*	?	17µM*
O=C(Nc1cccnc1)c1cc(-c2ccc3c(c2)OCO3)on1	5%	-11%	5%	?	0.48µM*
CC(C)(CO)CNC(=O)CCc1nnc(-c2ccc(-c3ccccc3)cc2)o1	12%	nt	22%	11%	24µM*
COc1ccc(-c2nc(NC3=NCCCCC3)sc2C)cc1	-4%	-10%	2%	-3%	?
Cc1ccc2oc(C(=O)Nc3nonc3C)c(C)c2c1	3.2µM*	nt	?	?	7.6µM*
CC(=O)Oc1ccc2oc(/C=C/N(C)C)c([N+](=O)[O-])c2c1	20%	0%	28%	?	15µM*
COc1ccc(C(=O)c2sc(Nc3ccccc3F)nc2N)cc1	2.2µM*	nt	2.8µM*	?	11µM*
Cc1nc2ccc(NC(=O)c3ccc(S(=O)(=O)N(C)C)cc3)cc2s1	2%	-8%	-3%	0%	-6%
COc1ccc(/C(N)=N/OC(=O)CC2CCCCC2)cc1	20%	nt	20%	?	17µM*
O=C(O)CCC(=O)OCc1c(-c2ccccc2)ncc2ccccc12	0%	nt	1%	0%	-12%
FC(F)(F)c1ccccc1-c1nccc(NCc2ccccc2)n1	nt	-12%	nt	nt	nt
Cc1cc(/C=N/NC(=O)C(O)(c2ccccc2)c2ccccc2)c(C)n1-c1cccc(C(=O)O)c1	1%	nt	0%	-1%	-7%
O=c1c(/C=N/OCc2ccc(Cl)cc2Cl)c[nH]n1-c1cccc(Cl)n1	7%	-15%	2%	-5%	11µM*
COc1ccc(Nc2ncnc3c2nc2n3CCCCC2)cc1	nt	nt	nt	nt	17µM*
CC(NC(=O)CNC(=O)c1ccccc1F)c1ccc(-n2ccnc2)cc1 (centres undefined)	-4%	nt	1%	1%	5%
CN(C(=O)COC(=O)C1CCN(S(=O)(=O)c2ccc3c(c2)OCCO3)CC1)C1CCS(=O)(=O)C1 (centres undefined)	-2%	nt	1%	11%	2%
CCc1ccc(-n2c(CCC(=O)O)ccc2-c2cccs2)cc1	nt	2%	nt	nt	13µM*
COc1cccc(/C=C2\SC(=S)N(CCCC(=O)Nc3ccc(C(=O)O)cc3)C2=O)c1	-13%	nt	-3%	1%	21µM*
Cc1cc(C)nc(N/N=C/c2ccccc2OCc2ccc(Br)cc2)n1	15%	13µM*	14%	-5%	?
SMILES	Rab9 promoter act	SMN2 splice up	NPC1 prom act	ELG1 genotox	FLuc counter
O=C(Cc1ccccc1)Nc1nc(-c2cccs2)cs1	20%	-7%	25%	4%	19µM*
O=C(COc1ccccc1Cl)Nc1cccc(S(=O)(=O)N2CCCC2)c1	-2%	nt	-7%	-1%	19µM*
O=C(COC(=O)C12CC3CC(CC(Br)(C3)C1)C2)Nc1ccc2[nH]c(=O)[nH]c2c1	-1%	nt	1%	1%	7%
CCCCOc1ccccc1C(=O)Nc1nonc1-c1ccccc1	nt	-25%	nt	nt	?
CSc1ccccc1OCc1cc(C(=O)N(C)CCn2nc(C)cc2C)no1	9%	nt	8%	3%	-19%
Cc1ccc(/C=N/NC(=O)CNC(=O)c2cccs2)cc1	29%	nt	2%	?	15µM*
NS(=O)(=O)c1ccc(N/N=C/c2cn(-c3ccccc3)nc2-c2cccs2)c([N+](=O)[O-])c1	-38%	-91%	-7%	-7%	-17%
NC(=O)C1CCCN(C(=S)Nc2ccccc2)C1 (centres undefined)	2%	-21%	-3%	0%	0%
COc1ccc2cc(C#N)c(SCC(=O)N3CCCC3)nc2c1	0%	19%	-1%	?	-5%
O=C1CN(C(=O)COc2ccccc2)C(c2ccc(F)cc2)c2cc(Br)ccc2N1 (centres undefined)	nt	0%	nt	nt	-5%
O=C1NC(=Nc2ccccc2)S/C1=C\c1ccccc1	25%	nt	?	?	?
Cc1ccc(NC(=O)Nc2ccon2)cc1Cl	23%	nt	21%	3%	19µM*
O=C(NNC(=S)Nc1ccccc1)NNC(=S)Nc1ccccc1	1%	3%	-14%	-5%	6%
Cc1ccc(CSc2nnc(Nc3ccc(C)cc3)s2)cc1	-2%	-1%	0%	0%	-8%
COc1ccc(Nc2nc3ccccc3n3c(N)nnc23)cc1	nt	16%	nt	nt	9.5µM*
Cc1ccc(CCNC(=O)CCCn2c(=O)c3ccccc3n(Cc3ccccc3C)c2=O)cc1	nt	6%	nt	nt	2%
Fc1ccccc1N=C1NN=C(c2ccccc2)CS1	?	13µM*	2.5µM*	?	13µM*
Cc1cc(NC(=O)CSc2nc(-c3ccccc3)c(C#N)c(=O)[nH]2)no1	6%	-16%	1%	-3%	-2%
Nc1ccc2oc(Cc3ccc(Cl)cc3)nc2c1	nt	-1%	nt	nt	?
CCc1ccc(-c2cc(C(=O)Nc3c(C)n(C)n(-c4ccccc4)c3=O)c3ccccc3n2)s1	5%	-10%	1%	-8%	12µM*
COc1ccc(-c2csc(NC(=O)C3=COCCO3)n2)c(OC)c1	?	nt	?	21µM*	24µM*
COc1ccccc1N1CCN(/N=C/C(Cl)=C/c2ccccc2)CC1	3.2µM*	nt	2.5µM*	10%	5.4µM*
O=C(CSc1nc(-c2cccs2)nc2cc(=O)[nH]n12)Nc1cccc(C(F)(F)F)c1	nt	nt	nt	nt	-16%
C/C(=N\OC(=O)c1cccc(Cl)c1)c1sc(C)nc1C	6%	nt	-3%	4%	6.7µM*
O=C(Cc1ccc(Br)cc1)OCC(=O)c1ccc2c(c1)OCCO2	-2%	16%	-4%	4%	17µM*
Cc1nn2c(=O)cc(COC(=O)c3cccc(NC(=O)COc4ccccc4C)c3)nc2s1	nt	nt	nt	nt	24µM*
O=C(NCc1ccccn1)c1cc(-c2ccc(-c3ccccc3)cc2)nc2ccccc12	3.5µM*	nt	2.2µM*	-8%	0.38µM*
CC1CCN(C(=O)c2ccc3c(c2)NC(=O)/C(=C/c2ccccc2)S3)CC1	-1%	nt	-5%	2%[9.26 µM]	-16%
COc1cccc(-c2cc(C(F)(F)F)n3ncc(C(=O)OC(C)C)c3n2)c1	nt	2%	nt	nt	-3%
O=C(N=C1c2ccccc2CN1c1ccc(F)c(Cl)c1)c1cccnc1Cl	?	11µM*	?	?	15µM*

Screens from PubChem BioAssay.
